From PubChem BioAssay
A selection: hits, their analogues and other compounds. The true share with any hit is near 4.8%.
hgDAF-12 ag = H. glycines DAF-12 receptor agonists, primary screen, cell-based, luminescence, HEK293, GAL4 fusion, UAS-luciferase | actives 1.8% (n = 370,000) | HEK293 GAL4-hgDAF12 UAS-luciferase reporter, agonist luminescence; normalized to butyrate control | activation, % at 6.8 µM;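 active = activation above a cutoff set at the mean of all screened compounds plus 3 SD, cut at about 10% in these data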;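 note: 0% = DMSO wells and 100% = sodium butyrate wells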
hcDAF12 agonist = H. contortus DAF-12 nuclear receptor activators, primary screen, cell-based, luminescence, HEK293, lit1-tk-luc reporter | HEK293 hcDAF-12 lit1-tk-luc reporter; 0% DMSO, 100% Δ7-dafachronic acid | activation, % at 6.8 µM | actives 1.4% (n = 370,000);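 active = activation above the mean of all tested compounds plus 3 SD, cut at about 5.5% in these data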;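 note: 100% = response to 3 µM Δ7-dafachronic acid high control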
DAX1 inh-1 = DAX1 (NR0B1) inhibitors, primary screen, cell-based, HEK293, Gal4-DAX1, luciferase luminescence | Nuclear receptor subfamily 0 group B member 1 (Homo sapiens), P51843 | HEK293 Gal4-DAX1 luciferase reporter | inhibition, % at 6.75 µM | actives 0.99% (n = 340,000) | AID 504766, 2011;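 active = inhibition above the mean over all tested compounds plus 3 SD, cut at about 4.2% in these data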;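 note: 0% = DAX1-transfected cells with DMSO and 100% = empty-vector control cells with DMSO; inhibition shows as a rise in luminescence from relieved DAX1 repression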
Target sequence (P51843 207-470 limits assumed): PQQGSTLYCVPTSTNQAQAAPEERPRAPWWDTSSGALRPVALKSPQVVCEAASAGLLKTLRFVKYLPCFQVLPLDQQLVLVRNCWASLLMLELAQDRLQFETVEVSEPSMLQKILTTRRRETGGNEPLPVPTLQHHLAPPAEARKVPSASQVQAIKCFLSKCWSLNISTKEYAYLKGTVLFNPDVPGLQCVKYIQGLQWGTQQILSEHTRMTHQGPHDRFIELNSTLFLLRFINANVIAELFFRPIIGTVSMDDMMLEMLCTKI
SMARCA2 act = SMARCA2 (BRM) function activators, primary screen, cell-based, luminescence, high throughput | AID 652017, 2013 | activation, % at 9.1 µM | MG213 cells, MMTV-luciferase reporter, dexamethasone, overnight | actives 1% (n = 370,000); in the data active = activation above about 7.8%;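 note: 0% = vehicle wells and 100% = reference activator wells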
ssDAF12 agonist = S. stercoralis DAF-12 nuclear receptor activators, primary screen, cell-based, luminescence, HEK293, GRIP1 co-expression, lit1-tk-luc | Nuclear hormone receptor DAF-12 (Strongyloides stercoralis) | HEK293 ssDAF-12/GRIP1 lit1-tk-luc reporter; % of 3 µM dafachronic acid response | actives 1% (n = 370,000) | activation, % at 6.8 µM;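 active = activation above the mean over all tested compounds plus 3 SD, cut at about 0.9% in these data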;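 note: 0% = DMSO-only wells and 100% = 3 µM delta7-dafachronic acid wells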
DAX1 inh-2 = DAX1 (NR0B1) inhibitors on StAR promoter, primary screen, cell-based, luminescence, SF-1 (NR5A1), full-length DAX-1 | HEK293T StAR-luciferase reporter, SF-1/DAX-1 repression relief | inhibition, % at 6.8 µM | actives 1.1% (n = 370,000);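 active = inhibition above the mean over all tested compounds plus 3 SD, cut at about 3.6% in these data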;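 note: 0% = DAX-1 cells with DMSO and 100% = cells lacking DAX-1 with DMSO; higher inhibition means more luminescence from relief of DAX-1 repression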
Numbers without * were called inactive; . = no result shown.

SMILES	hgDAF-12 ag	hcDAF12 agonist	DAX1 inh-1	SMARCA2 act	ssDAF12 agonist	DAX1 inh-2
NC(=O)C1CC(=O)N(c2ccc(OCc3ccc(F)cc3)cc2)C1 (stereo not drawn)	10	1	4.7*	6	0	1
Cc1ccc(C(=O)C[n+]2cccc3ccccc32)cc1	4	6.0*	2	5	1.7*	0
Cc1cc(N2CCN(CC(C)(C)O)C[C@H]2C)ccc1N1CCN(CC(C)(C)O)[C@H](C)C1	2	-1	.	-2	-1	0
CCOC(=O)N1CCN(C(=O)C[C@H]2C[C@@]3(C(=O)OC)C(=C[C@H](COCc4ccccc4)O[C@@H]3C)N(Cc3ccc4c(c3)OCO4)C2=O)CC1	-2	0	.	-1	-1	0
c1ccc(N2CCN(c3nc4cc5c(cc4s3)OCO5)CC2)cc1	6	0	0	1	0	0
COc1ccccc1C(=O)NNC1=C(C(=O)C(F)(F)F)CCC1	8	4	2	3	0.9*	2
C=CCOc1ccc2c3c(c(=O)oc2c1)CCCC3	1	-1	4.3*	-1	-1	-1
COC(=O)C1CN(Cc2cn(Cc3ccc(F)cc3)nn2)CCS(=O)(=O)N1Cc1ccc(F)cc1 (stereo not drawn)	-1	-1	.	-2	-1	-1
COc1ccc(OC)c(S(=O)(=O)N2CCC(c3nc4ccccc4[nH]3)CC2)c1	1	1	0	0	0	4.1*
c1ccc(-c2cccc(CNc3nc(-c4ccccn4)nnc3-c3ccccc3)c2)cc1	-11	-3	.	.	-1	.
C[C@@H]1C[C@H](O)CCCCCC(=O)Cc2cc(O)cc(O)c2C(=O)O1	1	-3	.	2	-1	0
CC(C)NC(=O)C1C(c2ccccc2)=Nc2ccccc2N1C(=O)c1ccc(C(F)(F)F)cc1 (stereo not drawn)	3	2	.	-3	2.3*	-1
CC/C(=N\NC(=O)C1CCCC1)c1ccc(Br)cc1	2	2	0	-1	-1	1
Nc1cc(=O)[nH]c(SCCNS(=O)(=O)c2ccccc2)n1	3	3	-2	1	0.9*	0
O=C(NC1CCCCN(Cc2cccc(C(F)(F)F)c2)C1=O)c1ccc(F)c(F)c1 (stereo not drawn)	-3	-3	.	-1	-1	-1
O=C(Cc1ccccc1)Nc1ccc2c(c1)CCC2	9	1	2	0	-1	1
c1ccc(-c2noc(CC3CCCCC3)n2)nc1	12*	5	2	5	-1	3.9*
O=C(Nc1nccs1)c1cc2c(s1)-c1ccccc1OC2	10*	5	2	1	0	3
CSc1nc2ccc(S(=O)(=O)N3CCOCC3)cc2s1	0	5.8*	1	-1	-1	0
CN(C)CCSc1nnc(-c2ccccc2)o1	4	2	2	2	0	1
O=C(COc1ccccc1F)Nc1ccc2c(c1)CCC2	15*	1	1	4	-1	3.7*
Oc1ccccc1C1=Nc2nc3ccccc3n2C(c2ccccc2)C1 (stereo not drawn)	13*	4	1	6	1	2
CSc1sc(C(=O)NN)c2c1C1(CCC2)SCCS1	1	1	5.8*	7	-1	0
COc1ccccc1C(=O)NC1CCCCN(Cc2cccc(C(F)(F)F)c2)C1=O (stereo not drawn)	19*	-3	.	-1	-2	-1
C/C(=N\NC(=O)c1cc(O)cc(O)c1)c1ccc(NC(=O)Cc2ccccc2)cc1	9	3	3	3	0	3
